The results in this text go back to PubChem BioAssay (NCATS).

SMILES strings stand for the structures. Inconclusive results are not listed. Unmarked numbers belong to inactive results. Calls of active or inactive are those of the source. Calls come from the whole dose curve; as a rule, active = well fitted cell-killing curve with a large enough effect; inconclusive = small, poorly fitted or top-dose-only effect, or effect the other way; inactive = no such curve, though single readings can be large or run the other way.
Potency is the fitted concentration of half-maximal effect.

The nature of this test: Quantitative High-Throughput drug screen in 47 multiple myeloma cell lines against the NCATS MIPE library collection: KMS11_JCRBsus cell viability assay (AID 1919873). Note: nearly all actives have a fitted effect of over 50% in size. As to conditions: KMS11 myeloma viability, CellTiter-Glo ATP luminescence, 48 h; series mostly up to 45.8 µM; viability (% of control): at the top concentration. An excerpt:
PI: Beverly A. Mock Ph.D.
Laboratory of Cancer Biology and Genetics,
Center for Cancer Research, National Cancer Institute,
National Institute of Health, Bethesda, Maryland
Drug resistance and disease progression are common in multiple myeloma (MM) patients, underscoring the need for new therapeutic combinations. […] We hypothesized that effective combinations would reduce MYC expression and enhance p16 activity. […] These preclinical data identify potentially useful drug combinations for evaluation in drug-resistant MM and reveal potential mechanisms of combined drug sensitivity.
Described herein is the primary MIPE qHTS used to cherrypick compounds. Validated compounds were then further tested for potential synergistic activiy.
[1] Peat TJ, Gaikwad SM, Dubois W, Gyabaah-Kessie N, Zhang S, Gorjifard S, Phyo Z, Andres M, Hughitt VK, Simpson RM, Miller MA, Girvin AT, Taylor A, Williams D, D'Antonio N, Zhang Y, Rajagopalan A, Flietner E, Wilson K, Zhang X, Shinn P, Klumpp-Thomas C, McKnight C, Itkin Z, Chen L, Kazandijian D, Zhang J, Michalowski AM, Simmons JK, Keats J, Thomas CJ, Mock BA. Drug combinations identified by high-throughput screening promote cell cycle transition and upregulate Smad pathways in myeloma. Cancer Lett. 2023 Aug 1;568:216284. doi: 10.1016/j.canlet.2023.216284. Epub 2023 Jun 24. PMID: 37356470; PMCID: PMC10408729.
SEQUENCE No. (e.g., 1, 2, 3, etc.); […] (e.g., Cells, Incubation, Reagent, etc.); VALUE and DESCRIPTION.
1; Cells; 5 uL; white, solid bottom 1536-well Greiner assay plate.
2; Compounds; 23 nL; Kalypsis pin tool (Wako USA) equipped with a 1536-well pin head to transfer to the assay plates.
3; Incubation; 48 hours; 37C incubation.
4; Reagent;5uL; CellTiter Glo (Promega).
5; Detector; 425V; Luminescence; Viewlux PerkinElmer.
NOTES (numbers refer to Sequence numbers above)
1. The cell-based screening methods employed in this study were like those previously published. Briefly, the corresponding myeloma cell lines were screened in 1,536-well plates with 500 cells, 5-uL per well for inhibition of cell viability (assessed by measuring ATP levels with CellTiterGlo).
2. NCATS MIPE 4.0 library of approved and investigational drugs were added using the Kalypsis pin tool. Wells treated with DMSO only for 100% viability and media only for 0% viability were used as controls.
3. The assay plates were covered and incubated for 48 hours in a 37C, 5% CO2 incubator with controlled humidity.
4. After 48 hours, CellTilter-GloTM luminescent substrate mix (Promega) reagent was added to the assay plate and plates we incubated for 5 min at room temperature.
5. Signal was measured as median relative luminescence units on a ViewLux (PerkinElmer) multiplate reader.
[1] Heske CM, Davis MI, Baumgart JT, Wilson K, Gormally MV, Chen L, Zhang X, Ceribelli M, Duveau DY, Guha R, Ferrer M, Arnaldez FI, Ji J, Tran HL, Zhang Y, Mendoza A, Helman LJ, Thomas CJ. Matrix Screen Identifies Synergistic Combination of PARP Inhibitors and Nicotinamide Phosphoribosyltransferase (NAMPT) Inhibitors in Ewing Sarcoma. Clin Cancer Res. 2017 Dec 1;23(23):7301-7311. doi: 10.1158/1078-0432.CCR-17-1121. Epub 2017 Sep 12. PMID: 28899971; PMCID: PMC6636827.
(In general: In ATP-based viability assays light output follows the ATP content of the culture.)
For `CN1CCN(CCCN2c3ccccc3Sc3ccc(C(F)(F)F)cc32)CC1`, the “viability (% of control)” value was 109%.

In the case of `CCCS(=O)(=O)Nc1ccc(F)c(C(=O)c2c[nH]c3ncc(Cl)cc23)c1F`, the Potency was 26.4 µM (active). Take `C1COC(NC(C2CC2)C2CC2)=N1`: the “viability (% of control)” value was 90.8%. `S=C(NCc1ccc2c(c1)OCO2)N1CCN(c2ncnc3c2oc2ccccc23)CC1`: the Potency is 1.52 µM (active). Take `CS(=O)(=O)c1ccc(C(=O)Nc2ccc(Cl)c(-c3ccccn3)c2)c(Cl)c1`: the “viability (% of control)” value was 92.5%. Still for that read-out and setting: the result for `Oc1ccc(C2CNCCc3c2cc(O)c(O)c3Cl)cc1` (stereo not given) reads 92.9%.

For the compound `CS(=O)(=O)c1cccc(CNc2nc(Nc3ccc4c(c3)CCC(=O)N4)ncc2C(F)(F)F)c1`, the Potency is 8.33 µM (active).

As for `CNC[C@H](O)c1cccc(O)c1`, the “viability (% of control)” value was 88.1%. With `CC(C)OC(=O)C1=CN(C(=O)c2ccc(F)c(F)c2)CC(C)(C)c2c1[nH]c1ccccc21`, the “viability (% of control)” value was 95.8%. Consider `COCC(=O)NCC=Cc1ccc2ncnc(Nc3ccc(Oc4ccc(C)nc4)c(C)c3)c2c1`, for which the Potency is 18.7 µM (active).

As to `Cc1[nH]c(=O)c(C#N)cc1-c1ccc2nccn2c1`, the “viability (% of control)” value was 66.2%. In the case of `COc1cccc2cc(-c3nc(C4CCC(C(=O)O)CC4)n4ncnc(N)c34)[nH]c12` (stereo not given), the Potency is 0.132 µM (active). As for `COc1c(Cl)cc2c([nH]c3cnccc32)c1NC(=O)c1cccnc1C`, the Potency was 23.5 µM (active). Turning to `NC(=O)c1ccc(-c2nc(-c3ccc4c(c3)OCCO4)c(-c3ccccn3)[nH]2)cc1`, the “viability (% of control)” value is 91%.

In the case of `C[C@H](NC(=O)Cc1cc(F)cc(F)c1)C(=O)N[C@@H]1C(=O)N(C)c2ccccc2-c2ccccc21`, the “viability (% of control)” value was 63.3%. On the same count and under the same terms, next, `O=C(O)CCc1ccc(NCc2cccc(Oc3ccccc3)c2)cc1`: 111%. As to `Cc1n[nH]c(C)c1Cc1sc2c(c1C(=O)N1C[C@H](O)CO1)c(=O)n(C)c(=O)n2CC(C)C`, the Potency was 0.0526 µM (active). Take `COc1cc(F)c(F)c(Nc2ccc(I)cc2F)c1NS(=O)(=O)C1(C[C@H](O)CO)CC1`: the Potency was 16.6 µM (active). Turning to `NCCc1ccc(O)c(O)c1`, the Potency is 9.35 µM (active). Same read-out and setting: the result for `CC(=O)Oc1ccccc1C(=O)O` reads 10.5 µM (active). As to `O=C(Nc1nc2ccccc2n1CCN1CCOCC1)c1cccc([N+](=O)[O-])c1`, the “viability (% of control)” value was 89.5%. The same measure, in the same setting: next, `NC(=O)c1cnccn1`: 76%. As to `CC1(C)Cc2c(-c3ccccc3)c(-c3ccc(Cl)cc3)c(CC(=O)O)n2C1`, the Potency was 18.7 µM (active). On the same count and under the same terms, the result for `CCOC(=O)N1CCC(=C2c3ccc(Cl)cc3CCc3cccnc32)CC1` reads 20.9 µM (active); that for `COc1ccc(-c2c(-c3ccc(O)cc3O)n[nH]c2C)cc1`, 48.1 µM (active). As for `O=C(NOC[C@H](O)CO)c1ccc(F)c(F)c1Nc1ccc(I)cc1F`, the “viability (% of control)” value was 129%. The same measure, in the same setting: the result for `NC(=O)c1ccc(-c2nc(-c3ccc4c(c3)OCO4)c(-c3ccccn3)[nH]2)cc1` reads 91.7%; that for `c1ccc([C@H]2CN3CCSC3=N2)cc1`, 93.9%.

Regarding `COc1cc(Oc2ccnc3cc(OC)c(OC)cc23)ccc1NC(=O)NC(C)c1nccs1` (stereo not given), the Potency is 18.7 µM (active).

In the case of `CCn1cc(C(=O)O)c(=O)c2cc(F)c(N3CCNC(C)C3)c(F)c21` (stereo not given), the “viability (% of control)” value is 127%.

For the compound `CCN(c1ccccc1)c1cc(NC)[n+](C)c(C)n1`, the “viability (% of control)” value was 109%.

Regarding `CC[C@H](Nc1ncnc2nc[nH]c12)c1nc2cccc(F)c2c(=O)n1-c1ccccc1`, the Potency is 18.7 µM (active). Regarding `CN[C@@H](C)C(=O)N[C@H]1CCCC[C@H]2CC[C@@H](C(=O)N[C@@H](c3ccccc3)c3cn(CCCCc4ccc(CCCCn5cc([C@@H](NC(=O)[C@@H]6CC[C@@H]7CCCC[C@H](NC(=O)[C@H](C)NC)C(=O)N76)c6ccccc6)nn5)cc4)nn3)N2C1=O`, the “viability (% of control)” value was 136%. Still for that read-out and setting: next, `Cn1cnc2c(F)c(Nc3ccc(Br)cc3Cl)c(C(=O)NOCCO)cc21`: 97.1%. Still for that read-out and setting: the result for `COc1cc2c(cc1OC)CN(CCc1ccc(NC(=O)c3cccc4c(=O)c5cccc(OC)c5[nH]c34)cc1)CC2` reads 81.8%.

In the case of `O=C(C=Cc1ccc(/C=C/C(=O)Nc2ccc(C3=NCCN3)cc2)cc1)Nc1ccc(C2=NCCN2)cc1`, the “viability (% of control)” value was 122%.

With `CS(=O)(=O)Oc1ccc2c(NC(N)=O)c(C(=O)c3ccc(Cl)cc3Cl)oc2c1`, the Potency was 5.26 µM (active). As for `CCCCCCCc1ccc(CCc2cccc(O)c2C(=O)O)cc1`, the “viability (% of control)” value was 85.7%. The same measure, in the same setting: next, `Cc1ccccc1C(OCCN(C)C)c1ccccc1` (stereo not given): 92.8%. On the same count and under the same terms, next, `CCOc1cc(C=C2C(=O)N(c3ccccc3)N=C2C)cc(Cl)c1OCC(=O)OC`: 103%.
